For assay [1], the target named is CDK3/Cyclin E (Homo sapiens) (UniProt P24864+Q00526). The following applies: at 1 µM.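 Note: each figure is a mean percent inhibition of the CDK3/cyclin E complex.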
The target of assay [2] is Cyclin-dependent kinase 4 (Homo sapiens) (UniProt P11802). The following applies: at 0.1 µM.
For assay [3] the target is unchanged. As to conditions: at 1 µM.
The target in assay [4] is Cyclin-dependent kinase 5 (Homo sapiens) (UniProt Q00535). As to conditions: at 0.1 µM.
Assay [5] shares this target. As to conditions: at 1 µM.
In assay [6] the target is Cyclin-dependent kinase 6 (Homo sapiens) (UniProt Q00534). The following applies: at 0.1 µM.
Sequence of Cyclin-dependent kinase 6 (Homo sapiens) (Q00534 whole entry): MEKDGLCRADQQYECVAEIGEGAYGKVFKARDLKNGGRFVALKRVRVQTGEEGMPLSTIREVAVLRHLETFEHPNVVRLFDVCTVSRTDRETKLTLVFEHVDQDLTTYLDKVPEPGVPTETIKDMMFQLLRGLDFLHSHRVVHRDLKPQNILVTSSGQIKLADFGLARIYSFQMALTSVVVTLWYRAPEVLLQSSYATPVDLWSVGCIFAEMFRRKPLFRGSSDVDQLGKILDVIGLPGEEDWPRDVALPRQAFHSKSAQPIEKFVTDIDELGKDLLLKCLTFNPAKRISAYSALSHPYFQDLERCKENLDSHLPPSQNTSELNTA
The target is the same in assay [7]. The following applies: at 1 µM.
Assay [8] deals with Dual specificity protein kinase CLK2 (Homo sapiens) (UniProt P49760). The following applies: at 0.1 µM.
Sequence of Dual specificity protein kinase CLK2 (Homo sapiens) (P49760 whole entry, looked up): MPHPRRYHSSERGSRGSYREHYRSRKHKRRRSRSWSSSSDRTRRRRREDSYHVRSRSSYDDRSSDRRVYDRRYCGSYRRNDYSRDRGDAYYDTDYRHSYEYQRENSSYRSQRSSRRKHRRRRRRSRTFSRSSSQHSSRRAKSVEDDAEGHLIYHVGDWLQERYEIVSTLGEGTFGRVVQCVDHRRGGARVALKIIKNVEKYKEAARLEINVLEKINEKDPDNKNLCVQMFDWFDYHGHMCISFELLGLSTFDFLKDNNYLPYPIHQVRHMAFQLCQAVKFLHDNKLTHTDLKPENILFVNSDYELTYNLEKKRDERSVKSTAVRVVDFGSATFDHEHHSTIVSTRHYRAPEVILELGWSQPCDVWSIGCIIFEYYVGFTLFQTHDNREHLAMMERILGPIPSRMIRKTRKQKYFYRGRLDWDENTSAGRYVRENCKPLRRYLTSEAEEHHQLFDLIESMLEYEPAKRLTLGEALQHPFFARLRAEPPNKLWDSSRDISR
For assay [9] the target is unchanged. The following applies: at 1 µM.
Assay [10] concerns the target Dual specificity protein kinase CLK3 (Homo sapiens) (UniProt P49761). The following applies: at 0.1 µM.

Molecules are shown by their SMILES.

Sequence of CDK3/Cyclin E (Homo sapiens) (P24864 whole entry, looked up): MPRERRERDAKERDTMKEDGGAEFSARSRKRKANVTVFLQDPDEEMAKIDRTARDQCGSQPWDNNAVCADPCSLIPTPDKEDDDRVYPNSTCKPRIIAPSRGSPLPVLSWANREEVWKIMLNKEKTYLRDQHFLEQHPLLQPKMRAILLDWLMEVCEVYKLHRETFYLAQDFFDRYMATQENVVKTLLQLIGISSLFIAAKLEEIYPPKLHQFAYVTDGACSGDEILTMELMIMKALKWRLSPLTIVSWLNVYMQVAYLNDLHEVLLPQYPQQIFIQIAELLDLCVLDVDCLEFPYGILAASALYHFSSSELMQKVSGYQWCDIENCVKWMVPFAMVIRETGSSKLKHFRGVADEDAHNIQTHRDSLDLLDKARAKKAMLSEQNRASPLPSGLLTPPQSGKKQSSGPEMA
Sequence of CDK3/Cyclin E (Homo sapiens) (Q00526 whole entry, looked up): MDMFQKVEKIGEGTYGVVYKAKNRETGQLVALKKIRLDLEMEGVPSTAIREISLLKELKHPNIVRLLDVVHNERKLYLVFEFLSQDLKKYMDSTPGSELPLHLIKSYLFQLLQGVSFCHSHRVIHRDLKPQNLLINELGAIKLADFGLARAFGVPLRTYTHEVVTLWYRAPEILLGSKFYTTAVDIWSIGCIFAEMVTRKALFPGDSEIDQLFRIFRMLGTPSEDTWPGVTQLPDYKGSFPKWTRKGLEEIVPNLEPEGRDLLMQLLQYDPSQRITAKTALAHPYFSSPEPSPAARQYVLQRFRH
Sequence of Cyclin-dependent kinase 5 (Homo sapiens) (Q00535 whole entry, looked up): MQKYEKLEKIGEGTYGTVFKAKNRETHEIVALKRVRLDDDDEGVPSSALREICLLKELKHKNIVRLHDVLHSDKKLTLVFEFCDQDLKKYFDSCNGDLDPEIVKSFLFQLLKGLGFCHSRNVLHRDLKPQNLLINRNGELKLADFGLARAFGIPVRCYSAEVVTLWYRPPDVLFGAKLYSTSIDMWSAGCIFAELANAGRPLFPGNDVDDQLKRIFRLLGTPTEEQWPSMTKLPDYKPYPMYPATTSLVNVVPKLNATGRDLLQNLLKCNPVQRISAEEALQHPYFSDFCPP
Sequence of Dual specificity protein kinase CLK3 (Homo sapiens) (P49761 whole entry, looked up): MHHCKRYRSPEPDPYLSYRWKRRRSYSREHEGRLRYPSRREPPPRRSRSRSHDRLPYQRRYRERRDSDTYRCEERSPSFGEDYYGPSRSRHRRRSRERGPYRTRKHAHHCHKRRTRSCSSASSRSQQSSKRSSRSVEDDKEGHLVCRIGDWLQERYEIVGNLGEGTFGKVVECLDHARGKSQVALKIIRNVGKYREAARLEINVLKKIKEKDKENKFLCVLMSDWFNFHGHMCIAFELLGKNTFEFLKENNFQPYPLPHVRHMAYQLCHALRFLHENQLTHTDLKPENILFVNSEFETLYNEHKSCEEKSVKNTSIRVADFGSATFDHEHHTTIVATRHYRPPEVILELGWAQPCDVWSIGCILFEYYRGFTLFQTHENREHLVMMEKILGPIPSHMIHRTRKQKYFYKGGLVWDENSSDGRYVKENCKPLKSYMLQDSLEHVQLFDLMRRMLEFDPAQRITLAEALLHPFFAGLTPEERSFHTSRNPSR
Sequence of Cyclin-dependent kinase 4 (Homo sapiens) (P11802 whole entry): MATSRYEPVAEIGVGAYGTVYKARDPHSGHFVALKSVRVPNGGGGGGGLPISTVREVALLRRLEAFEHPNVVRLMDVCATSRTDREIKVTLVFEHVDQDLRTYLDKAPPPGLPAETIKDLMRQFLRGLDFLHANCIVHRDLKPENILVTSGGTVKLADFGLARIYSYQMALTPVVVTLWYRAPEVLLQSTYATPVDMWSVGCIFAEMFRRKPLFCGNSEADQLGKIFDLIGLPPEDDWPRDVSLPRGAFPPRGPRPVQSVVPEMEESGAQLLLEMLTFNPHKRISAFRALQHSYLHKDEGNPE

With `CNC(=O)c1ncccc1Nc1nc(Nc2cc3c(cc2OC)CCCN3C(=O)CN(C)C)nc2[nH]ccc12`, the inhibition in assay [1] stood at 1.69%; in [2], 5.18%; in assay [3], 11.4%; in assay [4], 3.84%; in assay [5], 6.35%; in [6], 3.87%. Further, the inhibition in assay [7] came out at 7.17%; in assay [8], 54.3%; in assay [9], 93.1%; in assay [10], 1.98%.

For the compound `Fc1cccc(COc2ccc(Nc3ncncc3C#Cc3ccccc3)cc2Cl)c1`, the inhibition in assay [1] was -2.37%; in assay [2] it was 2.27%; in assay [3] it was 2.61%; in [4], 1.02%; in assay [5], 1.31%; in [6], 3.3%. Besides, the inhibition in [7] came to 2.89%; in assay [8], 1.45%; in assay [9], 2.09%; in assay [10], 2.41%.

Regarding `O=C(O[C@H]1CN[C@H](C#Cc2cc3ncnc(Nc4ccc5c(ccn5Cc5cc(F)ccc5F)c4)c3s2)C1)N1CCOCC1`, the inhibition in assay [1] was -2.16%; in [2], 2.17%; in assay [3] it was 1.93%; in assay [4], 1.09%; in [5], 0.14%; in [6] it was -1.14%. The inhibition in [7] worked out at 1.5%; in assay [8], 1.29%; in assay [9] it was 0.52%; in assay [10], 1.27%.

As to `CS(=O)(=O)CCNCc1ccoc1-c1ccc2ncnc(Nc3ccc(OCc4ccccc4)cc3)c2c1`, the inhibition in assay [1] is -1.1%; in assay [2] it was 0.34%; in [3] it was 2.91%; in [4], 0.75%; in assay [5], 1.14%; in [6] it was -0.43%. For the same compound, the inhibition in [7] is 5.44%; in [8] it was 0.36%; in assay [9] it was -2.93%; in [10], -0.17%.

For the compound `CS(=O)(=O)Nc1ccc(-c2cc(-c3ccccc3)cc(C(N)=O)c2N)cc1`, the inhibition in assay [1] is -1.91%; in assay [2], 0.62%; in assay [3], 1.63%; in [4], 0.11%; in assay [5], 0.2%; in assay [6], -0.52%. The inhibition in assay [7] is -0.55%; in assay [8], 0.11%; in assay [9] it was 2.34%; in assay [10] it was 0.2%.

As to `Cn1c(-c2nonc2N)nc2cnccc21`, the inhibition was 2.12% in assay [1]; 1.95% in assay [2]; 3.9% in assay [3]; 1.09% in [4]; 7.18% in [5]; -4.08% in assay [6]. For the same compound, the inhibition was found to be 1.64% in assay [7], 2.9% in assay [8], 10.3% in [9] and 1% in assay [10].

On to `NS(=O)(=O)c1ccc(N/N=C2\C(=O)Nc3cccc(CCc4ccncc4)c32)cc1`, for which the inhibition in assay [1] was 63.6%; in assay [2], 14%; in assay [3], 29.4%; in assay [4] it was 19.4%; in assay [5], 38.5%; in assay [6] it was 36.6%. Besides, the inhibition in [7] stood at 56.2%; in [8], 0.9%; in assay [9], 4.17%; in assay [10] it was 0.97%.

In the case of `Fc1ccc(Nc2nccc(-c3c(-c4ccc(C(F)(F)F)cc4)nn4ncccc34)n2)cc1F`, the inhibition in assay [1] was -0.37%; in [2], 2.28%; in assay [3] it was 2.36%; in assay [4], 0.28%; in [5] it was 0.64%; in assay [6], 1.44%. Also, the inhibition is 1.37% in assay [7], 2.15% in assay [8], 1.63% in assay [9] and 2.2% in [10].

For the compound `COc1cc(N2CCN(C(C)C)CC2)ccc1Nc1nc(Nc2cccc3ncccc23)c2cc[nH]c2n1`, the inhibition in assay [1] was -2.06%; in assay [2], -0.07%; in assay [3] it was 1.11%; in assay [4] it was 1.69%; in assay [5], 4.66%; in assay [6] it was 1.04%. Further, the inhibition in assay [7] is 8.48%; in assay [8], 4.18%; in assay [9] it was 20.7%; in assay [10], -0.15%.

As to `c1cnn2ncc(-c3ccnc(NCCCN4CCOCC4)n3)c2c1`, the inhibition in assay [1] was -0.22%; in assay [2] it was 2.24%; in [3] it was 7.97%; in [4], 0.21%; in [5], 2.95%; in assay [6], -1.7%. For the same compound, the inhibition in assay [7] stood at 2.95%; in [8], 1.77%; in assay [9], 6.81%; in [10], 0.39%.

With `CNC(=O)c1sc(-n2cnc3cc(OC)c(OC)cc32)cc1OCc1ccccc1C(F)(F)F`, the inhibition in assay [1] was -1.01%; in assay [2] it was 1.64%; in assay [3] it was 3.5%; in assay [4] it was 0.36%; in [5], 1.5%; in [6], -0.46%. Besides, the inhibition in assay [7] is 1.53%; in assay [8] it was 1.74%; in [9], -1.57%; in [10], 0.24%.

For `OCCCNc1nccc(-c2c(-c3ccc(F)cc3)nn3cc(C(F)(F)F)ccc23)n1`, the inhibition in assay [1] was determined as 0.86%; in assay [2] it was 0.94%; in assay [3], 3.36%; in assay [4] it was 2.06%; in [5], 3.96%; in assay [6], 1.79%. In addition, the inhibition in assay [7] was 5.92%; in [8] it was 0.1%; in assay [9], 1.15%; in assay [10], 0.35%.

Regarding `O=C(O[C@H]1CN[C@H](C#Cc2cc3ncnc(Nc4ccc(OCc5cccc(F)c5)c(Cl)c4)c3s2)C1)N1CCOCC1`, the inhibition in [1] was -3.23%; in assay [2], 2.11%; in assay [3], 2.33%; in assay [4], 0.49%; in assay [5] it was -0.57%; in assay [6] it was 1.23%. Moreover, the inhibition in assay [7] was -0.42%; in assay [8], -0.15%; in [9], -0.4%; in assay [10], 2.68%.

As for `CCn1c(-c2nonc2N)nc2cncc(C(=O)NCCNC)c21`, the inhibition in assay [1] was 0.12%; in [2], 1.73%; in assay [3], 3.94%; in [4], -0.65%; in assay [5], 0.97%; in assay [6] it was -0.66%. Also, the inhibition was 1.38% in assay [7], 1.2% in [8], 10.5% in assay [9] and -2.71% in [10].

As for `Cc1c2ccc(N(C)c3ccnc(Nc4cccc(S(N)(=O)=O)c4)n3)cc2nn1C`, the inhibition in assay [1] is 2.13%; in [2] it was -3.55%; in [3] it was 9.57%; in assay [4], -1.58%; in assay [5], 0.35%; in [6], -1.51%. The inhibition in assay [7] was 15.3%; in assay [8], 1.61%; in assay [9] it was 0.97%; in assay [10] it was -1.14%.

Broadly, the inhibition is the change of the read-out against control, counted positive when it falls.

The values above are taken from ChEMBL document CHEMBL1961873, “Compounds: GSK PKIS; Assays: Nanosyn kinase panel” (2012).
